Measurements reported in PubChem BioAssay AID1159580 (chemical genetic matrix, 2015).
The campaign covered roughly 5,500 compounds. About 2,000 (36%) were called active. About 18% were inconclusive and are not listed. No stated cut-off is given here; in the data, active means normalized growth mostly below about 0.91 (no sharp cut-off); inconclusive means no clear call, values can overlap the other calls; inactive means mostly above about 0.92. Some of the results follow.

Assay: chemical genetic growth profiling, strain panel (AID 1159580);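 further: tested at 20 µM; growth read once vehicle control cultures reached saturation at 30 °C; 1 = growth at the plate median or of vehicle wells; lower values mean less growth of the strain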
Settings: growth OD
[1] = S. cerevisiae deletion strains, locus YDL101C, strain DUN1, active compounds read low
[2] = S. cerevisiae deletion strains, locus YHR030C, strain SLT2, active compounds read low

Measured: normalized growth

O=S(=O)(CS(=O)(=O)Oc1ccc(Cl)c(Cl)c1)Oc1ccc(Cl)c(Cl)c1
inactive: S. cerevisiae deletion strains, locus YAR019C, strain CDC15, active compounds read low 0.95 | S. cerevisiae deletion strains, locus YBL105C, strain PKC1, active compounds read low 0.944 | S. cerevisiae deletion strains, locus YBR135W, strain CKS1, active compounds read low 0.947 | S. cerevisiae deletion strains, locus YBR136W, strain MEC1, active compounds read low 0.946 | S. cerevisiae deletion strains, locus YBR160W, strain CDC28, active compounds read low 0.946 | S. cerevisiae deletion strains, locus YDL017W, strain CDC7, active compounds read low 0.937 | S. cerevisiae deletion strains, locus YDL028C, strain MPS1, active compounds read low 0.946 | [1] 0.971 | S. cerevisiae deletion strains, locus YDL108W, strain KIN28, active compounds read low 0.937 | S. cerevisiae deletion strains, locus YDL132W, strain cdc53, active compounds read low 0.968 | S. cerevisiae deletion strains, locus YDL214C, strain PRR2, active compounds read low 0.986 | S. cerevisiae deletion strains, locus YDR052C, strain DBF4, active compounds read low 0.937 | S. cerevisiae deletion strains, locus YDR054C, strain cdc34, active compounds read low 0.932 | S. cerevisiae deletion strains, locus YDR226W, strain ADK1, active compounds read low 0.913 | S. cerevisiae deletion strains, locus YDR477W, strain SNF1, active compounds read low 0.966 | S. cerevisiae deletion strains, locus YER123W, strain YCK3, active compounds read low 0.989 | S. cerevisiae deletion strains, locus YER133W, strain GLC7, active compounds read low 0.969 | S. cerevisiae deletion strains, locus YFL009W, strain cdc4, active compounds read low 0.931 | S. cerevisiae deletion strains, locus YFL029C, strain CAK1, active compounds read low 0.95 | S. cerevisiae deletion strains, locus YFR003C, strain YPI1, active compounds read low 0.944 | S. cerevisiae deletion strains, locus YFR019W, strain FAB1, active compounds read low 0.946 | S. cerevisiae deletion strains, locus YFR028C, strain CDC14, active compounds read low 0.97 | S. cerevisiae deletion strains, locus YGR040W, strain KSS1, active compounds read low 0.983 | S. cerevisiae deletion strains, locus YGR052W, strain FMP48, active compounds read low 1.02 | S. cerevisiae deletion strains, locus YGR092W, strain DBF2, active compounds read low 0.905 | S. cerevisiae deletion strains, locus YHR079C, strain IRE1, active compounds read low 0.918 | S. cerevisiae deletion strains, locus YHR082C, strain KSP1, active compounds read low 1.03 | S. cerevisiae deletion strains, locus YHR205W, strain SCH9, active compounds read low 0.756 | S. cerevisiae deletion strains, locus YIL147C, strain SLN1, active compounds read low 0.943 | S. cerevisiae deletion strains, locus YJL095W, strain BCK1, active compounds read low 0.935 | S. cerevisiae deletion strains, locus YJL128C, strain PBS2, active compounds read low 0.969 | S. cerevisiae deletion strains, locus YJL157C, strain FAR1, active compounds read low 0.959 | S. cerevisiae deletion strains, locus YJR016C, strain ILV3, active compounds read low 0.951 | S. cerevisiae deletion strains, locus YJR066W, strain TOR1 (second series), active compounds read low 0.994 | S. cerevisiae deletion strains, locus YJR066W, strain TOR1, active compounds read low 1.03 | S. cerevisiae deletion strains, locus YKL048C, strain ELM1, active compounds read low 0.963 | S. cerevisiae deletion strains, locus YKL067W, strain YNK1, active compounds read low 0.983 | S. cerevisiae deletion strains, locus YKL101W, strain HSL1, active compounds read low 0.981 | S. cerevisiae deletion strains, locus YKL193C, strain SDS22, active compounds read low 0.944 | S. cerevisiae deletion strains, locus YKL203C, strain TOR2, active compounds read low 1.05 | S. cerevisiae deletion strains, locus YLR113W, strain HOG1, active compounds read low 0.962 | S. cerevisiae deletion strains, locus YLR133W, strain CKI1, active compounds read low 0.961 | S. cerevisiae deletion strains, locus YLR403W, strain SFP1, active compounds read low 0.823 | S. cerevisiae deletion strains, locus YML070W, strain DAK1, active compounds read low 0.991 | S. cerevisiae deletion strains, locus YMR001C, strain CDC5, active compounds read low 0.94 | S. cerevisiae deletion strains, locus YMR205C, strain PFK2 (second series), active compounds read low 0.972 | S. cerevisiae deletion strains, locus YMR277W, strain FCP1, active compounds read low 0.949 | S. cerevisiae deletion strains, locus YNL006W, strain LST8, active compounds read low 0.967 | S. cerevisiae deletion strains, locus YNL020C, strain ARK1, active compounds read low 0.955 | S. cerevisiae deletion strains, locus YNL161W, strain CBK1, active compounds read low 0.949 | S. cerevisiae deletion strains, locus YNL183C, strain NPR1, active compounds read low 1.09 | S. cerevisiae deletion strains, locus YNL207W, strain RIO2, active compounds read low 0.941 | S. cerevisiae deletion strains, locus YNL222W, strain SSU72, active compounds read low 0.955 | S. cerevisiae deletion strains, locus YNL307C, strain MCK1 (second series), active compounds read low 0.961 | S. cerevisiae deletion strains, locus YOL078W, strain AVO1, active compounds read low 0.946 | S. cerevisiae deletion strains, locus YOL136C, strain PFK27, active compounds read low 0.949 | S. cerevisiae deletion strains, locus YOR061W, strain CKA2, active compounds read low 0.984 | S. cerevisiae deletion strains, locus YOR119C, strain RIO1, active compounds read low 1.05 | S. cerevisiae deletion strains, locus YOR231W, strain MKK1, active compounds read low 1.07 | S. cerevisiae deletion strains, locus YOR329C, strain SCD5, active compounds read low 0.951 | S. cerevisiae deletion strains, locus YPL031C, strain PHO85, active compounds read low 0.948 | S. cerevisiae deletion strains, locus YPL153C, strain RAD53, active compounds read low 0.974 | S. cerevisiae deletion strains, locus YPL204W, strain HRR25, active compounds read low 0.945 | S. cerevisiae deletion strains, locus YPL209C, strain IPL1, active compounds read low 0.949 | S. cerevisiae deletion strains, locus YPL256C, strain CLN2, active compounds read low 0.945 | S. cerevisiae deletion strains, locus YPR025C, strain CCL1, active compounds read low 0.956 | S. cerevisiae deletion strains, locus YPR106W, strain ISR1, active compounds read low 0.942 | S. cerevisiae deletion strains, locus YPR111W, strain DBF20, active compounds read low 0.938 | S. cerevisiae deletion strains, strain NNK1, active compounds read low 0.956 | S. cerevisiae deletion strains, strain TSCII, active compounds read low 0.945
active: [2] 0.85

O=S(=O)(Oc1cc(Cl)cc(Cl)c1)c1cccc(S(=O)(=O)Oc2cc(Cl)cc(Cl)c2)c1
inactive: S. cerevisiae deletion strains, locus YAL013W, strain DEP1, active compounds read low 1.01 | S. cerevisiae deletion strains, locus YBR229C, strain ROT2, active compounds read low 1.01 | S. cerevisiae deletion strains, locus YCL061C, strain MRC1, active compounds read low 1.01 | [1] 1.01 | S. cerevisiae deletion strains, locus YDL134C, strain PPH21, active compounds read low 1.01 | S. cerevisiae deletion strains, locus YDR150W, strain NUM1, active compounds read low 1 | S. cerevisiae deletion strains, locus YEL061C, strain CIN8, active compounds read low 1.01 | S. cerevisiae deletion strains, locus YGR078C, strain PAC10, active compounds read low 1.02 | [2] 1.04 | S. cerevisiae deletion strains, locus YHR087W, strain rtc3, active compounds read low 0.996 | S. cerevisiae deletion strains, locus YJR043C, strain POL32, active compounds read low 1 | S. cerevisiae deletion strains, locus YJR075W, strain HOC1, active compounds read low 0.988 | S. cerevisiae deletion strains, locus YLR039C, strain RIC1, active compounds read low 1.1 | S. cerevisiae deletion strains, locus YLR058C, strain SHM2 (second series), active compounds read low 0.998 | S. cerevisiae deletion strains, locus YLR085C, strain ARP6, active compounds read low 1.06 | S. cerevisiae deletion strains, locus YLR262C, strain YPT6, active compounds read low 1.02 | S. cerevisiae deletion strains, locus YML094W, strain GIM5, active compounds read low 1.01 | S. cerevisiae deletion strains, locus YMR219W, strain ESC1, active compounds read low 0.998 | S. cerevisiae deletion strains, locus YMR263W, strain SAP30, active compounds read low 0.992 | S. cerevisiae deletion strains, locus YNL153C, strain GIM3, active compounds read low 1.01 | S. cerevisiae deletion strains, locus YNL298W, strain CLA4 (second series), active compounds read low 1.07 | S. cerevisiae deletion strains, locus YNL322C, strain KRE1, active compounds read low 1.01 | S. cerevisiae deletion strains, locus YNR030W, strain Alg12, active compounds read low 1.01 | S. cerevisiae deletion strains, locus YOL006C, strain TOP1, active compounds read low 1.06 | S. cerevisiae deletion strains, locus YPL055C, strain LGE1, active compounds read low 1.01 | S. cerevisiae deletion strains, locus YPL241C, strain CIN2, active compounds read low 1.03 | S. cerevisiae deletion strains, locus YPR135W, strain CTF4, active compounds read low 1.01 | S. cerevisiae strains, strain wild type, active compounds read low 1.04
